Where “and” joins values, the source holds several entries; their conditions need not be identical. Equal values may be shown once. Calls of active or inactive are those of the source. No stated cut-off is given here; in the data, active means inhibition above about 80%; inactive means the rest.

The first assay can be described thus: human astrocyte viability loss, single and combined drugs, cytotoxicity control for chromothriptic childhood tumor combination screen, cell-based, BGB or cisplatin IC20 combos (AID 1671460).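 Further: cells exposed to compounds for 96 hours before viability readout; 0% = vehicle and 100% = killing control.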 The settings on record: Human astrocytes, drug combinations, measured here: combo with BGB IC20, at 0.5 µM, stronger effect = higher value.
Regarding `CC(=O)OCC(CCn1cnc2cnc(N)nc21)COC(C)=O`, the inhibition was determined as 10.6%.
The same measure, in the same setting: next, `S=c1nc[nH]c2nc[nH]c12`: 14.2% and -8.32% and -0.26%; `COc1c(N2CCNC(C)C2)c(F)cc2c(=O)c(C(=O)O)cn(C3CC3)c12` (stereo not drawn): -5.37% and 4.53%.
The same measure, in the same setting: next, `CC1COc2c(N3CCN(C)CC3)c(F)cc3c(=O)c(C(=O)O)cn1c23` (stereo not drawn): 12.7% and 6.41% and 15%; `O=C1c2c(O)ccc(O)c2C(=O)c2c(NCCNCCO)ccc(NCCNCCO)c21`: 69.1%.
The same measure, in the same setting: the figure for `CS(=O)(=O)OCCCCOS(C)(=O)=O` is 2.2% and 2.78%; for `O=C(O)CCCc1ccccc1` it is -14.8%.

The same assay, now with this note: Human astrocytes, drug combinations, measured here: combo with cisplatin IC20, at 0.5 µM, stronger effect = higher value.
On to `CC(=O)OCC(CCn1cnc2cnc(N)nc21)COC(C)=O`, for which the inhibition was -5.87%.
On the same count and under the same terms, the figure for `S=c1nc[nH]c2nc[nH]c12` is 3.43% and 3.12% and -27.4%.
As to `COc1c(N2CCNC(C)C2)c(F)cc2c(=O)c(C(=O)O)cn(C3CC3)c12` (stereo not drawn), the inhibition is -9.08% and 0.874%.
For `CC1COc2c(N3CCN(C)CC3)c(F)cc3c(=O)c(C(=O)O)cn1c23` (stereo not drawn), the inhibition was -18.7% and -2.95% and 15.1%.
On the same count and under the same terms, the figure for `O=C1c2c(O)ccc(O)c2C(=O)c2c(NCCNCCO)ccc(NCCNCCO)c21` is 56.7%; for `CS(=O)(=O)OCCCCOS(C)(=O)=O` it is 9.68% and 12.3%.
Still for that read-out and setting: the figure for `O=C(O)CCCc1ccccc1` is -0.734%.

A short description of a further assay: growth inhibition of BT084 medulloblastoma cells, cell-based, ICGC_MB145, cisplatin and BGB IC40 combos (AID 1671461).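 Further: cells exposed to drugs for 96 hours; 0% = vehicle DMSO and 100% = high DMSO full killing control.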 The settings on record: drug combinations, at 0.5 µM, stronger effect = higher value.
As to `CC(=O)OCC(CCn1cnc2cnc(N)nc21)COC(C)=O`, the inhibition was -39.8% (inactive).
Still for that read-out and setting: next, `S=c1nc[nH]c2nc[nH]c12`: -23.3% (inactive) and -12% (inactive) and -13.4% (inactive).
The same measure, in the same setting: next, `COc1c(N2CCNC(C)C2)c(F)cc2c(=O)c(C(=O)O)cn(C3CC3)c12` (stereo not drawn): 11.1% (inactive) and -2.29% (inactive); `CC1COc2c(N3CCN(C)CC3)c(F)cc3c(=O)c(C(=O)O)cn1c23` (stereo not drawn): -33.3% (inactive) and -1.31% (inactive) and 2.04% (inactive).
Consider `O=C1c2c(O)ccc(O)c2C(=O)c2c(NCCNCCO)ccc(NCCNCCO)c21`, for which the inhibition is -10.6% (inactive).
Still for that read-out and setting: the figure for `CS(=O)(=O)OCCCCOS(C)(=O)=O` is 3.5% (inactive) and 8.55% (inactive).
The same measure, in the same setting: next, `O=C(O)CCCc1ccccc1`: -24.2% (inactive).

Staying with this assay, now noted: drug combinations, cisplatin combination, at 0.5 µM, stronger effect = higher value.
On to `CC(=O)OCC(CCn1cnc2cnc(N)nc21)COC(C)=O`, for which the inhibition is -22.3%.
Same read-out and setting: next, `S=c1nc[nH]c2nc[nH]c12`: -28% and -16.1% and -18.3%.
The same measure, in the same setting: next, `COc1c(N2CCNC(C)C2)c(F)cc2c(=O)c(C(=O)O)cn(C3CC3)c12` (stereo not drawn): -21.4% and -4.21%; `CC1COc2c(N3CCN(C)CC3)c(F)cc3c(=O)c(C(=O)O)cn1c23` (stereo not drawn): -31.2% and 8.69% and -10.9%; `O=C1c2c(O)ccc(O)c2C(=O)c2c(NCCNCCO)ccc(NCCNCCO)c21`: 42.8%.
The same measure, in the same setting: next, `CS(=O)(=O)OCCCCOS(C)(=O)=O`: -11.9% and 10.4%; `O=C(O)CCCc1ccccc1`: 2.11%.

What is called inhibition is the drop in the measured response relative to a control, in per cent.

Source of the values: PubChem BioAssay.
